Drawing on PubChem BioAssay AID624483 (NMMLSC, 2012), this text covers fluorescence intensity for 96 molecules.

The campaign covered roughly 360,000 compounds. About 11,000 (3.1%) were called active. Roughly 2% stayed inconclusive and do not appear here. The sample holds actives, similar compounds and a random draw of the others, so the mix is not that of the screen. A number with no mark means an inactive call. No stated cut-off is given here; in the data, active means fluorescence intensity above about 16000; inconclusive means no clear call, values can overlap the other calls; inactive means below that.

This test is described as follows: counter-screen for toxin protease inhibitors: compound fluorescence, primary screen, artefact control for toxin protease inhibitor project, biochemical, multiplex microsphere, HTS (AID 624483). As to conditions: compound autofluorescence counterscreen, microsphere flow cytometry; hits give high values. In general terms: Counterscreens check selectivity or assay interference.
Turning to `CCOC(=O)C1(CCOc2ccccc2)CCN(Cc2cc(OC)cc(OC)c2)CC1`, the fluorescence intensity is 3960.

As to `C#Cc1ccc(NC(=O)C2(C)CCN2C(=O)Cc2ccc(-c3ccccc3)cc2)cc1` (stereo unspecified), the fluorescence intensity was 3720.

On to `O=C(COc1ccc(S(=O)(=O)Nc2cccc(C(F)(F)F)c2)cc1)N1CCOCC1`, for which the fluorescence intensity is 4570.

As for `NC(=O)c1c(NC(=O)CSc2nnc(-c3ccco3)n2N)sc2c1CCCC2`, the fluorescence intensity is 2490.

On to `CC(OC(=O)c1ccc(NS(=O)(=O)c2ccc3[nH]c(=O)[nH]c3c2)cc1)C(=O)Nc1cccc(Cl)c1Cl` (stereo unspecified), for which the fluorescence intensity is 3440.

Take `Cc1cccc(N(CC(=O)N2CCOCC2)S(C)(=O)=O)c1`: the fluorescence intensity is 8740.

Consider `Cc1onc(-c2c(Cl)cccc2Cl)c1C(=O)c1c[nH]c(C(=O)NC2CC2)c1`, for which the fluorescence intensity was 23200 (active).

Consider `COC(=O)C1=CN(C)C=C(C(=O)OC)C1c1ccc(Cl)cc1Cl`, for which the fluorescence intensity was 3960.

On to `Cc1ccc(C(=O)O)cc1S(=O)(=O)NCC1CCCO1` (stereo unspecified), for which the fluorescence intensity was 8490.

With `COc1ccc(OC)c(C(=O)c2coc3ccc(O)c(CN4CCOCC4)c23)c1`, the fluorescence intensity is 22400 (active).

On to `Cc1cc(Cl)nc(NC(=O)Nc2cccc(Cl)c2)n1`, for which the fluorescence intensity was 3440.

For the molecule `O=c1c([N+](=O)[O-])cc(C(F)(F)F)cn1Cc1cccc(Cl)c1`, the fluorescence intensity is 22600 (active).

In the case of `Cc1cccc(NC(=O)N(Cc2cc3cc(C)cc(C)c3[nH]c2=O)CC2COCCO2)c1` (stereo unspecified), the fluorescence intensity was 11500.

As for `Cc1ccccc1S(=O)(=O)NC(=O)C1(C)CCN1C(=O)C1(c2ccccc2)CCCC1` (stereo unspecified), the fluorescence intensity was 2830.

In the case of `O=C(COC(=O)c1ccccc1NC(=O)c1ccco1)Nc1ccc2c(c1)OC(F)(F)O2`, the fluorescence intensity was 21800 (active).

Turning to `OC[C@@H]1CN(Cc2ccncc2)C[C@H](n2cnc3c(N4CCN(c5ccccc5)CC4)ncnc32)O1`, the fluorescence intensity was 3810.

Turning to `CCCNC(=O)C1(C)CCN(C(=O)c2ccccc2OC(F)(F)F)C1` (stereo unspecified), the fluorescence intensity is 3700.

For `COc1ccc(-c2cnc3c(c2)C(=O)N([C@H](C)CO)C[C@@H](C)[C@H](CN(C)Cc2ccccc2)O3)cc1`, the fluorescence intensity was 3700.

Turning to `CC1CC(C)CN(CC(=O)Nc2ccc(S(N)(=O)=O)cc2)C1` (stereo unspecified), the fluorescence intensity is 4900.

Consider `CCN(CC)c1ncnc2c1ncn2[C@H]1CN(Cc2cccs2)C[C@@H](CO)O1`, for which the fluorescence intensity is 3720.

`O=C(O)CCC(=O)NCc1ccc(C(=O)O)cc1`: the fluorescence intensity was 3850.

Regarding `O=C(NC1CCCCC1)C1CC(=O)N(CCc2ccccc2)C1` (stereo unspecified), the fluorescence intensity is 21500 (active).

Regarding `Cc1cccc(OCC(O)Cn2c(N3CCCCC3)nc3c2c(=O)[nH]c(=O)n3C)c1` (stereo unspecified), the fluorescence intensity is 4090.

For `CCC1=C(C(=O)OC)C(c2cc(OC)ccc2OC)C(C#N)=C(N)O1` (stereo unspecified), the fluorescence intensity is 21500 (active).

Regarding `CCCS(=O)(=O)N1CCCC(C(=O)NCc2ccco2)C1` (stereo unspecified), the fluorescence intensity was 2870.

Consider `CN[C@H]1C[C@H]2c3cc(Oc4ccccc4C)ccc3CCN2C(=O)[C@H]1[C@H](C)O`, for which the fluorescence intensity is 5280.

As for `CCc1nc2c(OCCc3cccc(OC)c3)cccn2c1N(C)C(=O)c1ccc(C)cc1`, the fluorescence intensity was 3510.

Regarding `Cc1cc(OCC(=O)N2CCN(c3ncccn3)CC2)ccc1Cl`, the fluorescence intensity was 4880.

On to `Cc1ccc(S(=O)(=O)N2CCCCC2)cc1NC(=O)CCNC(=O)c1ccccc1Cl`, for which the fluorescence intensity is 3400.

Regarding `CC(c1ccco1)N(C(=O)Nc1ccccc1)C1CCCCC1` (stereo unspecified), the fluorescence intensity was 20500 (active).

For the molecule `CCOC(=O)Cn1c2c(c(-c3ccccc3OC)cc1=O)CCCC2`, the fluorescence intensity was 23500 (active).

For the molecule `COc1ccc(C(=O)NCC[N+](C)(C)C)cc1`, the fluorescence intensity was 5780.

For `CCn1c(CC(=O)Nc2ccccc2)nnc1SCC(=O)N1CCOCC1`, the fluorescence intensity is 6500.

Consider `Cc1cc(CNCc2c(C(=O)N(C)Cc3ccccc3)nc3ccccn23)nn1C`, for which the fluorescence intensity was 2160.

Take `Cc1ccn(CC(=O)NC2CCCN(Cc3ccccc3F)C2)n1` (stereo unspecified): the fluorescence intensity was 3870.

As to `CC1(Oc2ccc(Cl)cc2)CCN(Cc2csc3ccccc23)C1` (stereo unspecified), the fluorescence intensity is 3910.

Consider `C/C(CCc1ccccc1)=N\NC(=O)c1ccc(CN2CCOCC2)cc1`, for which the fluorescence intensity is 2210.

On to `CC(C)Oc1cc(F)ccc1-c1cc(C(=O)Nc2cccc(Cl)c2)[nH]n1`, for which the fluorescence intensity was 3940.

`CCOC(=O)C1CCN(Cc2nnc(-c3cccc(Br)c3)o2)CC1`: the fluorescence intensity was 3660.

As for `CC1(Oc2ccccc2-c2ccno2)CCN(Cc2ccc(-c3ccccc3)o2)C1` (stereo unspecified), the fluorescence intensity is 3970.

As to `CC(=O)c1ccc(S(=O)(=O)N2CCN(c3nc4c(C)c(C)ccc4cc3C#N)CC2)cc1`, the fluorescence intensity is 13000.

Regarding `O=C(Cc1ccc(Br)cc1)NCCN1CCOCC1`, the fluorescence intensity is 4390.

Take `COC(=O)c1ccc2nc(-c3cccc(Br)c3)c(Cc3ccc(OC)cc3C)n2c1`: the fluorescence intensity was 5220.

As to `CCOC(=O)N1C(=O)C[C@](Sc2ccc(C)cc2)(C(=O)OC)[C@H]1c1ccccc1`, the fluorescence intensity is 5390.

On to `O=C(C1CC(=O)N(C2CCCC2)C1)N1CCC2(CC1)OCCO2` (stereo unspecified), for which the fluorescence intensity is 21300 (active).

Regarding `CC(C)(C)OC(=O)N[C@H](C(=O)OC(C)(C)C)c1ccc(Br)cc1`, the fluorescence intensity was 3740.

`Cc1ccc(CCN2CC(C(=O)NCCc3ccccc3)CC2=O)cc1` (stereo unspecified): the fluorescence intensity was 5840.

As for `CCc1ccccc1NC(=O)CSc1nnc(-c2ccncc2)o1`, the fluorescence intensity was 4930.

With `COC(=O)c1nc2n(n1)C(c1ccc([N+](=O)[O-])cc1)C(C(=O)Nc1ccc(Cl)cc1)=C(C)N2` (stereo unspecified), the fluorescence intensity is 2390.

On to `CC(=O)Nc1ccc(S(=O)(=O)N2CCN(CCCOc3cc(C)ccc3C)CC2)cc1`, for which the fluorescence intensity was 11400.

With `Cn1cccc1Cc1nnc(SCC(=O)NCCc2ccccc2)n1-c1ccc(F)cc1`, the fluorescence intensity was 5310.

Turning to `O=C(Cc1ccc(-n2c(=O)c3sccc3n(Cc3ccc(F)cc3)c2=O)cc1)NCc1ccco1`, the fluorescence intensity was 5860.

In the case of `COCCn1c(CN2CCC(Cc3ccccc3)CC2)nc2c1c(=O)n(C)c(=O)n2C`, the fluorescence intensity was 2950.

As to `COCC(C)n1c(SCC(=O)NC2CCCCC2C)nc2ccccc2c1=O` (stereo unspecified), the fluorescence intensity was 2940.

Regarding `CCCCn1nnnc1C1(C)CCC(=O)N1Cc1ccc(OC)c(OC)c1` (stereo unspecified), the fluorescence intensity was 5290.

Take `c1ccc(C2CNCc3c2ccc2ccccc32)cc1` (stereo unspecified): the fluorescence intensity is 10400.

Take `CC(C)Oc1ccc(CN2CCC2(C)C(=O)NCc2ccc(C(F)(F)F)cc2)cc1` (stereo unspecified): the fluorescence intensity was 4110.

For the molecule `O=C(CN1C(=O)NC2(CCCCCC2)C1=O)Nc1ccc([N+](=O)[O-])cc1`, the fluorescence intensity was 3160.

Take `Cc1nc(C(F)(F)F)ccc1C(=O)N1CCC1(C)C(=O)NS(=O)(=O)c1ccc(F)cc1F` (stereo unspecified): the fluorescence intensity was 3750.

Consider `OCCC#Cc1ccc(N2C(c3ccsc3)=Cc3ccc(F)cc3C2c2c[nH]c3ccccc23)cc1` (stereo unspecified), for which the fluorescence intensity is 4910.

On to `Cc1occc1C(=O)Nc1cccc(S(=O)(=O)N2CCOCC2)c1`, for which the fluorescence intensity was 3850.

Take `CC(=O)Nc1nc(C)c(Cc2ccccc2)c(=O)[nH]1`: the fluorescence intensity was 2420.

For the molecule `O=c1[nH]c(CN2CCOCC2)nc2scc(-c3ccccc3)c12`, the fluorescence intensity is 4340.

As to `COc1ccc(C)c(Cn2c(-c3nonc3N)nc3ccccc32)c1`, the fluorescence intensity was 8560.

Regarding `CCN(C(=O)COc1cccnc1[N+](=O)[O-])C1CCS(=O)(=O)C1` (stereo unspecified), the fluorescence intensity is 2480.

For the molecule `Cc1ccccc1-c1nc(NC(C)C)nc2cc(-c3ccccc3)sc12`, the fluorescence intensity was 2960.

Regarding `CCOc1ccc(NC(=O)CCS(=O)(=O)c2ccc3c(c2)CCCN3C(=O)CC)cc1`, the fluorescence intensity was 10500.

With `Cc1cccc(NC(=O)c2ccc3nsnc3c2)c1C`, the fluorescence intensity is 2560.

Turning to `CC(=O)Nc1ccccc1C(=O)C(=O)Nc1ccc(F)cc1`, the fluorescence intensity was 19600 (active).

Take `CCOC(=O)[C@]12CCC=C1N(Cc1ccccc1)C(=O)[C@H](CC(=O)N1CCCC1)C2`: the fluorescence intensity was 5780.

As to `COc1ccccc1CC(=O)Nc1ccc(S(=O)(=O)N2CCCC2)cc1`, the fluorescence intensity is 4360.

`O=C(NCc1csc(-c2cccs2)n1)C1CC1`: the fluorescence intensity is 3880.

Regarding `CC1(C(=O)NS(=O)(=O)Cc2cccc(Cl)c2)CCN1C(=O)Cc1ccccc1` (stereo unspecified), the fluorescence intensity was 3480.

Regarding `CCOC(=O)c1c(-c2ccccc2)oc2ccc(OC(=O)N(C)C)cc12`, the fluorescence intensity is 18300 (active).

As for `O=CN1CCN(C(=O)c2ccc3c(c2)OCO3)CC1`, the fluorescence intensity is 6220.

Turning to `Cc1ccc(S(=O)(=O)N(Cc2cc3ccccc3[nH]c2=O)CC2CCCO2)cc1` (stereo unspecified), the fluorescence intensity is 3240.

For the molecule `CCCCCc1c(Cc2ccccc2)ncn1CCc1ccccc1OC`, the fluorescence intensity was 4640.

On to `CC1Cc2ccccc2N1C(=O)CSc1nnc(C2CC2)n1C` (stereo unspecified), for which the fluorescence intensity was 4920.

In the case of `C=CC[C@@H](Cc1ccc(F)cc1)C(=O)OC[C@H]1CCCN1C(=O)[C@H](CC=C)CC(=O)N(CCO)Cc1ccccc1`, the fluorescence intensity is 3800.

In the case of `CSc1ccccc1C(=O)Nc1cccc(C(C)=O)c1`, the fluorescence intensity is 26700 (active).

For the molecule `O=C1CCCc2c1[nH]c1ccc(Br)cc21`, the fluorescence intensity is 10300.

In the case of `CCC(=O)N1CCCC1(C)C(=O)Nc1ccc2c(c1)CCN2C(C)=O` (stereo unspecified), the fluorescence intensity was 4080.

On to `COc1ccc(C)cc1S(=O)(=O)NC1CCCCC1`, for which the fluorescence intensity is 20200 (active).

As for `CC1(C)Cc2ccccc2-c2[nH]c(=S)[nH]c(=O)c21`, the fluorescence intensity is 4400.

With `Cc1noc(C)c1-c1ccc(C(=O)NCc2ccncc2)c2occc12`, the fluorescence intensity is 3470.

As for `O=C(CSc1nnc(-c2ccncc2)n1C1CCCCC1)Nc1ccccc1`, the fluorescence intensity is 20700 (active).

With `CCCNC(=O)C1(C)CCN(C(=O)c2ccc(F)cc2Cl)C1` (stereo unspecified), the fluorescence intensity is 2840.

In the case of `O=[N+]([O-])c1ccc(NCCCN2CCOCC2)c(Cl)c1`, the fluorescence intensity was 22800 (active).

For `CCCCNC(=O)CCNC(=O)c1ccc(C(C)(C)C)cc1`, the fluorescence intensity is 20300 (active).

With `COc1ccc(S(=O)(=O)NCc2ccc(C(=O)N(C)Cc3ccco3)cc2)cc1`, the fluorescence intensity is 10900.

`CC1=C(C(=O)N2CCOCC2)CC(CC(=O)NCc2cccs2)C(=O)N1CCCN1CCCC1=O` (stereo unspecified): the fluorescence intensity was 4160.

Take `COC(=O)c1ccc(CSc2nc3cc(Cl)ccc3o2)cc1`: the fluorescence intensity is 22300 (active).

As for `O=C(NCCC(=O)N1O[C@@H]2C=C[C@H]1C2)OCC1c2ccccc2-c2ccccc21`, the fluorescence intensity was 3360.

Turning to `CCCNC(=O)C1(C)CCCN(C(=O)c2cccc(OC(C)=O)c2C)C1` (stereo unspecified), the fluorescence intensity is 2790.

Regarding `CCCCn1c(SCC(=O)N2CCOCC2)nc2c1c(=O)n(C)c(=O)n2C`, the fluorescence intensity was 5590.

As for `O=C(c1ccc2c(c1)N(Cc1ccc(F)cc1)C(=O)CS2)N1CCOCC1`, the fluorescence intensity was 23800 (active).
